Screens from PubChem BioAssay.
Rows were chosen to be rich in hits. Some 1.1% of all compounds tested hit in one or more screens of this group.
SRC2 inh: inhibits human steroid receptor coactivator 2 | inhibition, % at 9 µM | 370,000 compounds, 0.17% hits | AID 651957 | HEK293 GAL4-SRC2 luciferase reporter, luminescence | Q15596;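 active means inhibition above the mean inhibition of all tested compounds plus 3 SD, set per campaign, cut at about 52% in these data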;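 further: 0% = DMSO treated cells and 100% = cells given Gossypol at 36 µM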
GalR3 antagonist: blocks the human galanin receptor 3. O60755. inhibition, % at 3 µM. HEK293 GalR3-CNG cAMP membrane potential fluorescence; galR3 body fused to GalR1 C-terminus. 360,000 compounds, 0.44% hits;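 active means inhibition above the screen-wide average plus 3 SD, cut at about 13% in these data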;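 further: forskolin and galanin both at EC90 stimulate the cells; cAMP rise reported by CNG channel membrane potential dye signal; 0% = forskolin plus galanin with DMSO and 100% = forskolin alone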
Target sequence (O60755 1-299 limits assumed): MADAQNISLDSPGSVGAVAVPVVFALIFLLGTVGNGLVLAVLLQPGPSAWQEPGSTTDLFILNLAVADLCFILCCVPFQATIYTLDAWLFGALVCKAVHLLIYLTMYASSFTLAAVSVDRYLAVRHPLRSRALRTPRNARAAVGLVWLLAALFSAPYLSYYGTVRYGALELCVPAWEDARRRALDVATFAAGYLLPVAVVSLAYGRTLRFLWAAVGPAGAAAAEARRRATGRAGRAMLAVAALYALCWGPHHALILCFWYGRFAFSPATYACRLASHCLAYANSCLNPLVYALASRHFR
NCOA3 inh: inhibits human SRC3 coactivator; Q9Y6Q9; inhibition, % at 3.6 µM; 360,000 compounds, 0.17% hits; HEK293 GAL4-SRC3 luciferase reporter, luminescence;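 active means inhibition above a per-campaign cutoff, the mean of all compounds plus 3 SD, cut at about 60% in these data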;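 further: 0% = DMSO-treated cells and 100% = gossypol-treated cells at 36 µM; higher means less SRC3-driven luciferase light from the GAL4 reporter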
NCOA1 inh: human NCOA1 inhibition | 360,000 compounds, 0.12% hits | HEK293 GAL4-SRC1 luciferase reporter, luminescence | Q15788 | inhibition, % at 3.6 µM | AID 588354;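 active means inhibition above the campaign mean plus 3 SD, with each screening campaign given its own cutoff, cut at about 60% in these data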;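 further: 0% = DMSO treated cells and 100% = gossypol at 36 µM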
NR2F2 inh: blocks human COUP-TFII nuclear receptor; P24468; HEK293T NGFI-A luciferase reporter, luminescence; inhibition, % at 8.6 µM; 370,000 compounds, 0.7% hits; AID 686940;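 active means inhibition above a per-plate cutoff, mean inhibition of test wells between control levels plus 3 SD, cut at about 38% in these data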;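 further: cells cotransfected with COUP-TFII expression vector driving the NGFI-A reporter; 0% = median of COUP-TF2 test wells and 100% = reporter-only cells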
NR5A2 inv ag: NR5A2 inverse agonism in reporter assay; O00482; HEK293T StAR-luciferase reporter, LRH-1 transfected, 24 h; inhibition, % at 3.6 µM; 360,000 compounds, 0.13% hits;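 active means inhibition above the mean inhibition of all tested compounds plus 3 SD, cut at about 73% in these data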;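 further: 0% = DMSO wells and 100% = reporter-only cells lacking LRH-1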
Gal4-VP16 ctr: VP16 inhibition counter-screen for COUP-TFII; shares compounds with NR2F2 inh; HEK293 Gal4-VP16 luciferase reporter, luminescence; inhibition, % at 8.5 µM; 2,500 compounds, 25% hits; AID 687007; in the data active means inhibition above about 13%
NR2F2 inh conf: COUP-TFII (NR2F2) inhibition, confirmation assay; inhibition, % at 8.5 µM; 2,500 compounds, 45% hits; HEK293 NGFI-A luciferase reporter, luminescence; shares compounds with NR2F2 inh;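 active means mean inhibition over three repeats above a set limit taken from the earlier primary screen, cut at about 38% in these data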;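 further: 100% = cells given the luciferase reporter alone without the COUP-TF2 vector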
The depositor's hits bear a star; . = not tested or not shown; ! = not confirmed by another sample.

SMILES	SRC2 inh	GalR3 antagonist	NCOA3 inh	NCOA1 inh	NR2F2 inh	NR5A2 inv ag	Gal4-VP16 ctr	NR2F2 inh conf
COc1ccc(-c2noc(CCC(=O)Nc3cccnc3)n2)cc1	8	3	-33	-16	1	-8	.	.
Cc1nc2ccccc2c2c1CC(C(C)(Cl)Br)O2 (stereo not drawn)	35	8	23	17	54*	24	6	56*
O=C(NCc1ccccc1)OC1CCC12CCC(c1ccccc1)CC2 (stereo not drawn)	.	.	.	.	25	.	.	.
C=CCn1c(O)c(N=NC(=S)Nc2ccccc2F)c2cc(S(=O)(=O)N3CCOCC3)ccc21	14	-2	17	7	49*	-2	-2	28
O=[N+]([O-])c1ccc(N2CCN(Cc3cccc([N+](=O)[O-])c3)CC2)cc1	27	-11	-1	-4	18	31	.	.
COc1ccc(Nc2ccnc3ccccc23)cc1	41	2	37	37	40*	0	-10	13
COc1cccc(/C=N/Nc2cc(-n3nc(C)cc3-c3ccccc3)ncn2)c1O	12	-11	39	5	-8	1	.	.
O=C(/C=C/c1cccnc1)/C=C/c1cccnc1	52*	-6	-12	-51	59*	37	38*	20
COc1ccc(N(Cc2ccccc2)C(=O)CSc2nnc(Cn3nnc4ccccc43)o2)cc1	-2	-6	24	-33	12	10	.	.
COC(=O)[C@]12C[C@H](CC(=O)NCCc3ccccc3OC)C(=O)N(Cc3ccco3)C1=C[C@H](C(C)(C)C)O[C@@H]2C	26	.	.	.	8	.	.	.
Cc1cccc(OCC(=O)Nc2ccc3c(c2)nc(CCN2CCN(c4ccccn4)CC2)n3C)c1	30	-6	9	5	52*	17	2	36
O=C(N[C@H](Cc1ccccc1)C(=O)N1CCN(Cc2ccccn2)CC1)[C@H]1O[C@@H](n2ccc(=O)[nH]c2=O)[C@H](O)[C@@H]1O	7	-7	.	.	4	.	.	.
O=C(C(=O)N1CCC(CNC(=O)c2sc3ccccc3c2Cl)CC1)c1cccs1	13	3	.	.	9	.	.	.
CCC(NC(=O)c1ccccc1NC(=O)C(C)(C)C)C(=O)N1CC(C)OC(C)C1 (stereo not drawn)	-20	3	9	1	6	17	.	.
COc1ccc(-c2csc(NC(=O)C3=NN(c4ccccc4)C(=O)CC3)n2)cc1	5	-2	18	17	49*	7	-25	19
Cc1ccccc1CN1CCCCC(NC(=O)c2ccc(COc3ccccc3)cc2)C1=O (stereo not drawn)	25	.	.	.	68*	.	1	49*
O=C(NCc1ccncc1)C1Cc2c(-c3ccccc3Oc3ccccc3)ccnc2O1 (stereo not drawn)	19	-7	-7	-2	38*	4	-2	-4
O=C(COC(=O)CCc1c[nH]c2ccccc12)Nc1ccccc1	-8	-4	7	-6	63*	-3	2	4
COc1ccccc1CNc1nc(NCC2CC2)nc2ccsc12	16	-6	4	-3	47*	2	-8	13
Cc1ccc(CN2CCCC2(C)C(=O)NC(C)C)cc1 (stereo not drawn)	17	2	6	12	-14	2	.	.
CCc1ccc(/C=C/c2c[nH]c3ccccc23)[n+](CC)c1	16	-4	39	27	40*	53	1	38*
Oc1ccc(CCNc2ncnc3ccc(Cl)cc23)cc1	37	-5	58	64*	80*	47	7	64*
COC(=O)C1=C(C(=O)OC)[C@@]2([C@@H](Cc3ccc(C)cc3)Nc3ccccc3)C=C[C@@H]1O2	.	.	.	.	81*	.	31*	28
Cn1cc([N+](=O)[O-])c(C(=O)Nc2cc(Oc3ccccc3)cc([N+](=O)[O-])c2)n1	9	2	11	-25	1	-23	.	.
CN1c2ccccc2C(C)(C)[C@]12C=Cc1cc(O)ccc1O2	28	-4	1	-4	43*	24	-7	3
SMILES	SRC2 inh	GalR3 antagonist	NCOA3 inh	NCOA1 inh	NR2F2 inh	NR5A2 inv ag	Gal4-VP16 ctr	NR2F2 inh conf
COc1ccccc1NS(=O)(=O)c1cc(NC(=O)c2ccc(Cl)nc2)ccc1Cl	18	-13	40	23	68*	38	15*	60*
O=c1c2ccccc2sc2ccc(C#CC3(O)CCCCC3)cc12	85*	-6	93*	93*	96*	91*	90*	105*
COC(=O)CCCn1cc(CN2CC=CS2(=O)=O)nn1	11	.	.	.	-13	.	.	.
Cc1cc(C(=O)CSc2nnc3ccccn23)c(C)n1-c1ccccc1	46	8	66*	59	40*	58	5	57*
COc1ccc(Cc2c(-c3cccc(Cl)c3)nc3cc(C)c(Br)c(C)n23)c(C)c1	-25	-4	.	.	3	45	.	.
CCOC(=O)N1CCC(NC(=O)C2CCCN(Cc3nc(-c4cccc(Cl)c4)oc3C)C2)CC1 (stereo not drawn)	28	.	17	13	48*	15	0	29
CCN(CC(=O)Nc1ccc(NC(C)=O)cc1)C(=O)c1c(C)nn(Cc2ccc(C)cc2)c1Cl	10	0	-2	-13	11	9	.	.
CCCCCC(=O)N1CC2(CC(c3cccc(NC(=O)COc4ccc(Cl)cc4)c3)=NO2)C[C@@H]1C(N)=O (stereo partly drawn)	36	-2	-4	-3	42*	-8	-11	13
Cc1cc(F)ccc1C(O)c1ncc(-c2ccc3ccccc3c2)[nH]1 (stereo not drawn)	-7	-8	-17	-1	-10	0	.	.
CCCNC(=O)N1[C@@H](CO)[C@H](c2ccc(C3=CCCC3)cc2)[C@@H]1CN(CC)S(=O)(=O)c1ccccc1[N+](=O)[O-]	-11	.	.	.	-19	.	.	.
O=C(N[C@H](Cc1ccccc1)C(=O)N1CCN(CC(=O)N2CCCC2)CC1)[C@H]1O[C@@H](n2ccc(=O)[nH]c2=O)[C@H](O)[C@@H]1O	-2	-3	.	.	4	.	.	.
O=C(O)c1cccc2c1C(=O)c1ccccc1-2	1	-5	14	-18	-1	10	.	.
O=C(NCCc1ccccc1)C1CCCN(S(=O)(=O)c2cccs2)C1 (stereo not drawn)	15	-5	-6	-16	19	-17	.	.
CCOC(=O)N1CCN(C(=O)C[C@H]2C[C@@]3(C(=O)OC)C(=C[C@H](C(C)(C)C)O[C@@H]3C)N(CCc3ccc(OC)c(OC)c3)C2=O)CC1	-1	.	.	.	1	.	.	.
COc1ccc(-c2cccc3c4c([nH]c23)[C@@H]2C[C@H]3[C@@H](C(=O)N2CC4)[C@H](C)ON3C)cc1	-20	-6	.	.	-6	.	.	.
O=c1c(Cl)c(N2CCCCC2)cnn1-c1nc2ccccc2[nH]1	32	0	30	8	56*	-28	-40	-15
